Potency and affinity values are given separately.
Columns and labels:
[1] = system: Staphylococcus aureus; conditions: Concentration 32 ug.mL-1;; ASSAY_TEST Inhibition of Bacterial Growth; detection method Absorption (OD600); MEDIA CAMHB; plate type 384well; NBS; CORNING #3640; time 18 hr
[2] = system: Escherichia coli; conditions: Concentration 32 ug.mL-1;; ASSAY_TEST Inhibition of Bacterial Growth; detection method Absorption (OD600); MEDIA CAMHB; plate type 384well; NBS; CORNING #3640; time 18 hr

SMILES | Inhibition [1] | Inhibition [2]
COc1cccc(NC(=O)Cn2nc3ccc(SCc4ccc(Cl)cc4)nn3c2=O)c1 | -4.03% | 0.27%
COc1cccc(NC(=O)Cn2nc3ccc(-c4ccc(Cl)cc4)nn3c2=O)c1 | -8.23% | -11.86%
Cc1ccc(Sc2nccn3c(=O)n(CC(=O)Nc4ccccc4C)nc23)c(C)c1 | -3.06% | -8.99%
COc1ccc(NC(=O)Cn2nc3cc(C)nc(Nc4ccc(F)cc4)n3c2=O)cc1F | 9.09% | -0.97%
O=c1n(Cc2nc(-c3ccc(Br)cc3)no2)nc2ccc(-c3ccccc3)nn12 | 5.03% | -5.77%
COC(=O)c1ccc(CN(c2cccc(C)c2)S(=O)(=O)c2cccn3c(C)nnc23)o1 | 5.77% | -6.24%
Cc1ccc(-c2ccc3nnc(CCC(=O)NCc4ccc(Br)cc4)n3n2)cc1 | 14.28% | 0.41%
Cc1ccc(NC(=O)Cn2nc3c4cc(-c5ccc(C)c(C)c5)nn4ccn3c2=O)c(C)c1 | -8.87% | -22.36%
CCCn1c(=O)c2sccc2n2c(=O)n(CC(=O)c3ccc(OC)c(OC)c3)nc12 | 7.14% | -1.62%
CC(C)CCn1c(=O)c2sccc2n2c(=O)n(Cc3c(F)cccc3Cl)nc12 | 13.63% | 0.76%
Cc1nnc2ccc(S(=O)(=O)N(Cc3cc(F)cc(F)c3)c3ccc(F)cc3)cn12 | 1.57% | -3.09%
CCOc1ccc(-n2ccn3c(SCC(=O)Nc4ccc(Cl)cc4)nnc3c2=O)cc1 | 4.06% | -5.21%
O=C(Cn1nc2ccc(SC3CCCCC3)nn2c1=O)Nc1ccc(F)c(F)c1 | -4.22% | -6.38%
O=C(Cn1nc2ccc(-c3ccccc3)nn2c1=O)Nc1cccc(Cl)c1 | -4.62% | -11.73%
CCOc1ccc(NC(=O)Cn2nc3c(Sc4cccc(F)c4)nccn3c2=O)cc1 | 1.32% | -8.75%
CC(C)c1ccc(Oc2nc3ccccc3n3c(=O)n(CC(=O)Nc4ccc5c(c4)OCO5)nc23)cc1 | 7.37% | 4.92%
O=C(CSc1nnc2c3cc(-c4ccc(F)cc4)nn3ccn12)NCc1ccc(Cl)cc1 | -3.32% | -11.03%

Source: ChEMBL document CHEMBL4513146, “CO-ADD screening of Karazin Kharkiv National University (Ukraine) compounds”
